# Screens as filed in PubChem BioAssay.
# Sampled rows, rich in hits. Any-hit rate of the full collection: about 0.93%.
# RGS12 GoLoco inh: qHTS Assay for Inhibitors of RGS12 GoLoco Motif Activity (Red Fluorophore); Gai1:RGS12 GoLoco peptide FP, rhodamine, 10 min; Potency, µM (doses to about 61.6 µM), without a hit: top-dose activity, negative = inhibition, actives largely listed as inhibitors; 0.44% of 230,000 active; active means well fitted inhibition curve with a large enough effect, not every such curve was filed as active; inactive means no such curve, though single readings can be large or run the other way; further: potency means the concentration at half of the fitted maximal effect; nearly all actives have a fitted effect of over 30% in size
# TRb-SRC2 inh: qHTS for Inhibitors of the Interaction of Thyroid Hormone Receptor and Steroid Receptor Coregulator 2; Thyroid hormone receptor beta (Homo sapiens), P10828; TRbeta-SRC2 peptide binding, fluorescence polarization; receptor liganded with 1 µM T3; Potency, µM (series often up to 106 µM), for inactives: at the top dose activity change, negative = inhibition, usual class: inhibitors; 0.065% of 280,000 active; AID 1469, 2008; active means well fitted inhibition curve with a large enough effect; inconclusive means small, poorly fitted or top-dose-only effect, or effect the other way;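 further: potency means the concentration at half of the fitted maximal effect; plate controls were bound peptide for no effect and peptide without receptor for full effect; nearly all actives have a fitted effect of over 50% in size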
# Target sequence (P10828 whole entry, looked up): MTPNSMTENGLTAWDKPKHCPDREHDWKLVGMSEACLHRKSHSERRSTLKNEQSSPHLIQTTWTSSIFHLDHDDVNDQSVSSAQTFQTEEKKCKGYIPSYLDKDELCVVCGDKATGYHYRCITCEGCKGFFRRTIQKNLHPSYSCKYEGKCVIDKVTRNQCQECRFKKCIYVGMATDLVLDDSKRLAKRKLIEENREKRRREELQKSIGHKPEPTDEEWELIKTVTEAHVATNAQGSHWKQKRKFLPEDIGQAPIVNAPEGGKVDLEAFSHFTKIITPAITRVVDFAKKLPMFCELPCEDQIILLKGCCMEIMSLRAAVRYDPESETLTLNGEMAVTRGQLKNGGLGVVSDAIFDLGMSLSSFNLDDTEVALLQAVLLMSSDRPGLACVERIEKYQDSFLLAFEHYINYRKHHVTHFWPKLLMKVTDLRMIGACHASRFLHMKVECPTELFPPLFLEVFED
#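 TRb LBD 0.6 uM + Texas Red SRC2 peptide 20 nM, 1 uM T3, Tris buffer w/ 5% DMSO; compound pinned, 5 h RT; FP read ex 555/em 632; normalized to unbound and bound controls.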
# TexasRed fluor: Total Fluorescence Counterscreen for Inhibitors of the Interaction of Thyroid Hormone Receptor and Steroid Receptor Coregulator 2; 0.29% of 280,000 active; Potency, µM (titrated, usually from 106 µM), without a hit: at the highest dose fluorescence change, negative = quenching; TRb/SRC2 Texas Red total fluorescence interference; active means well fitted curve in either direction with a large enough effect; inconclusive means small, poorly fitted or top-dose-only effect; further: potency means the concentration at half of the fitted maximal effect
#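 Flags fluorescent or light-absorbing compounds by total fluorescence, S + 2P, at 555 nm excitation and 632 nm emission. Mixture: 20 nM Texas Red SRC2 peptide, 0.6 uM human TRb LBD, 1 uM T3, 5% DMSO; compound exposure 5 h at ambient temperature.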
# Coupling enz: qHTS Assay for Inhibitors of Fructose-1,6-bisphosphate Aldolase from Giardia Lamblia: Coupling assay counterscreen; 0.67% of 290,000 active; coupling enzyme system counterscreen, AmpLite Red fluorescence; activity change, negative = inhibition, % at 58.2 µM, hits read low; in the data active means activity change below about -30%
#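 Final compound at 57.5 uM, incubated 10 min at RT with coupling enzyme reagent (glyceraldehyde-3-phosphate), then 20 min with substrate and AmpLite Red detection. Fluorescence read at 525/598 nm; tests interference with the coupling assay, not aldolase inhibition.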
# Active calls of the source: *; ? = inconclusive; nt = no result shown; ! = a repeat was not active; [ ] = another dose, or the depositor's remark. Unless noted, on the % scale 0 is the no-effect control and ±100 the full control effect.
SMILES,RGS12 GoLoco inh,TRb-SRC2 inh,TexasRed fluor,Coupling enz
CSc1sc(C)cc1C1C(C#N)=C(N)N(c2cccnc2)C2=C1C(=O)CC(C)(C)C2 (configuration not stated),nt,0%,0%,3
CN(C)c1ccc(NC(=O)CSCc2nc3c(nnn3Cc3ccc(F)cc3)c(=O)[nH]2)cc1,3.5µM*,5%,-8%,-36*
COc1ccc(C(=O)c2c(C(F)(F)F)oc3c2C(=O)c2ccccc2C3=O)cc1,-17%,-3%,-7%,-43*
Cc1nc(N=Nc2cc(S(=O)(=O)O)c3cc([N+](=O)[O-])cc(S(=O)(=O)O)c3c2)c(COP(=O)(O)O)c(C=O)c1O,7%,11%,28µM*[quencher],0
Cc1cccc(NC(=O)C(=O)NCCc2sc(-c3ccccc3)nc2C)c1C,nt,-1%,1%,nt
Nc1c(S(=O)(=O)c2cccs2)c2nc3ccccc3nc2n1Cc1ccccc1,19%,-4%,-2%,-6
CCC(=O)NC(=S)Nc1ccc(-c2nc3ccccc3s2)cc1,2%,9%,0%,1
N#CC1=C2SCN(Cc3ccco3)CN2C(=O)CC1c1ccc(Cl)cc1 (configuration not stated),-8%,-2%,-2%,-5
CC1(CC(=O)O)O[C@H]2CCCCC[C@H]2O1 (some centres not stated) (tested in a mixture with another compound),2%[14.2 µM],nt,nt,nt
Cc1ccc(N2C(=O)C3CC(c4ccccc4)=C4C5C=CC(C6C(=O)N(c7ccc(C)cc7)C(=O)C56)C4C3C2=O)cc1 (configuration not stated),5%,15%,0%,0
O=C(/C=C/c1ccc(O)cc1)c1ccc(NC2=C(N3CCCCC3)C(=O)c3ccccc3C2=O)cc1,-8%,11%,-24%,-46*
COc1ccc(/C=N/Nc2cc(OC)ncn2)cc1,nt,0%,-7%,-2
CCn1c(=O)c(=O)[nH]c2cc(C(=O)NC3CCCc4ccccc43)ccc21 (configuration not stated),205%,11%,40µM*[fluorescent],1
O=c1c(N2CCOCC2)nsnc1N1CCOCC1,nt,-20%,1%,-54*
CCOc1ccccc1-c1noc(CSc2nnc(-c3ccccc3)n2-c2ccc(F)cc2)n1,nt,0%,13%,nt
COC(=O)CN1C(=O)CSc2ccc(S(=O)(=O)Nc3cccc(Br)c3)cc21,nt,-9%,-3%,nt
NS(=O)(=O)c1cccc2c1c([N+](=O)[O-])cc1[nH]c(=O)c(=O)[nH]c12,-21%,-4%,?,-35*!
CN1C/C(=C/c2ccc(B(O)O)cc2)C(=O)/C(=C/c2ccc(B(O)O)cc2)C1,nt,20%,-3%,-1
Cc1ccc(NC(=O)N2CCN(c3ncccc3C(F)(F)F)CC2)cc1,4%,4%,-2%,-1
Cn1c(N)c(C#N)c2c(c1=S)CSC(C)(C)C2,-15%,-9%,1%,-25
O=C(COc1ccccc1Cl)OCc1cc(=O)n2nc(C3CCCCC3)sc2n1,nt,1%,-3%,nt
N#CC1=C2SCN(Cc3ccccc3)CN2C(=O)CC1c1ccc2c(c1)OCO2 (configuration not stated),-24%,-18%,2%,-32*
COc1cccc2c1C(=O)c1c(O)c3c(c(O)c1C2=O)C[C@@](O)(C(=O)CO)C[C@@H]3OC1C[C@@H](N)[C@H](O)[C@H](C)O1 (some centres not stated),3.5µM*,14µM*,40µM*[fluorescent],-23
C[N+]1=C2CCCCCN2C(O)(c2ccccc2)C1 (configuration not stated),14µM*,-4%,-4%,-5
O=c1c2ccccc2sn1-c1cc(S(=O)(=O)N2CCOCC2)ccc1N1CCCC1,-70%,10%,1%,2
SMILES,RGS12 GoLoco inh,TRb-SRC2 inh,TexasRed fluor,Coupling enz
Oc1c(Cl)cc(Cl)c2c1NCCC2,-11%,-18%,1%,-48*
CCC(=O)Nc1cc(-c2nc3ccccc3s2)c(Cl)cc1Cl,nt,-11%,35µM*[quencher],nt
Cc1cccc(C(=O)N2CCc3cc(CNC(=O)c4cc5ccccc5[nH]4)ccc32)c1,nt,-5%,-6%,nt
NC(=O)N1c2ccccc2C=Cc2ccccc21,5%,-2%,-2%,2
CCN1CCN(C(=O)c2ccc3c(c2)N(Cc2ccccc2)C(=O)c2ccccc2S3(=O)=O)CC1,nt,-16%,0.013µM*[quencher],1
CCCCOc1ccc(C(=O)N2CCN(CCc3ccncc3)CC2)cc1,nt,-11%,6.3µM*[quencher],nt
CCOC(=O)c1c(C)[nH]c2c1cc(O)c1ccccc12,2%,-1%,-6%,-33*
COc1cc(CNn2c(C)n[nH]c2=S)cc(Cl)c1OCC(=O)NC(C)(C)C,nt,nt,nt,1
O=C1C=CC(=O)C(C2=C3C(=O)N(CCc4ccccc4)CC(=O)N3CCC2)=C1,-37%,1%,-2%,-55*
CCS(=O)(=O)Nc1ccc(-c2cc(-c3ccccc3)c3cc(C)ccc3n2)cc1,-15%,-15%[53 µM],0.14µM*[quencher],6
CNc1ccc(Br)cc(C(=O)/C=C/c2cccc(OC)c2OC)c1=O,20%,-18%,-9%,-32*
CCn1c([N+](=O)[O-])nc2c1c(=O)[nH]c(=O)n2C,-1%,5%,-1%,-38*
Cc1ccc(NS(=O)(=O)c2cccs2)nc1,nt,nt,nt,-3
C1CCCNCC1,22µM*,8%,-2%,nt
N#Cc1cc(-c2ccccc2)nn1-c1ccccc1,13µM*,-12%,-2%,-41*
Cc1nc2c(cc(Oc3ccc(S(=O)(=O)N4CCOCC4)cn3)c3ccsc32)s1,21%,-1%,-4%,-40*
CC[C@H](C)C(=O)O[C@H]1C[C@@H](C)C=C2C=C[C@H](C)[C@H](CC[C@@H]3C[C@@H](O)CC(=O)O3)[C@H]21,-9%,0%,-1%,-47*
Cc1ccc(S(=O)(=O)/N=C/c2c(O)ccc3ccccc23)cc1,nt,nt,nt,-32*
Cc1c(C#N)c(O)[nH]c(=O)c1N=Nc1ccc(Br)cc1C(=O)O,nt,nt,nt,-8
COC(=O)CCC(C)C1CCC2C3C(O)C[C@@H]4CC(O)CC[C@@]4(C)C3CC(O)[C@]12C (some centres not stated),5%,1%,-2%,6
Cc1ccc2c(CN3CCCCC3)cc(=O)oc2c1C,nt,nt,nt,4
Cc1ccc(NCC(=O)c2ccccc2)cc1Cl,-3%,1%,-9%,-1
C(=C\c1ccco1)/C=N/n1cnnc1,-35%,-9%,8%,-40*
O=C(O)c1ccc(C(=O)O)c(C(=O)O)c1,nt,-1%[201 µM],-6%[201 µM],nt
COCCn1c(N)c(C(=O)NCC2CCCO2)c2nc3ccccc3nc21 (configuration not stated),10%,?,-4%,-35*
COc1ccc2nc3ccccc3nc2c1N,-17%,-27%,?,-6
COc1ccc(NC(=O)N(CCC(C)C)C(C)c2cccs2)c(OC)c1 (configuration not stated),nt,0%,-3%,nt
Cc1cccc(S(=O)(=O)Nc2cccc3c2C(=O)c2ccccc2-3)c1,5%,-15%,0%,0
CCOc1ccccc1C(=O)Nc1ccc(S(=O)(=O)N(Cc2ccccc2)c2ccccc2)cc1,nt,0%,7%,nt
